MITF inh = inhibitors of human MITF; AlphaScreen MITF homodimerization, bead proximity signal; O75030; inhibition, % at 2.6 µM; hit rate 0.91% among 650,000; AID 1259374; in the data active = inhibition above about 50%;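 also: 0% = vehicle wells with protein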
TEAD-YAP block = TEAD-YAP interaction inhibition | hit rate 1.4% among 640,000 | AID 1259422 | inhibition, % at 9.12 µM | HEK-TIYL cells, TEAD-Gal4/YAP UAS-luciferase luminescence; in the data active = inhibition above about 32%;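 also: 0% = median of test compound wells and 100% = reference inhibitor wells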
GPR151 activ = activates the human receptor GPR151. Q8TDV0. PathHunter beta-arrestin GPR151 cells, luminescence. activation, % at 11.2 µM. hit rate 1% among 650,000. AID 1508602; in the data active = activation above about 4.9%;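 also: 0% = median of compound wells and 100% = cells with positive control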
FBW7 act = human FBW7 E3 ligase activation, primary screen | AlphaScreen FBW7–phospho-cyclin E peptide binding, activator screen | normalized activity (activation), % at 26.1 µM | hit rate 0.13% among 650,000 | Q969H0 | AID 1259310; in the data active = normalized activity above about 1.9%;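 also: purified mutant Fbw7 with reduced substrate affinity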
Target sequence (Q969H0 whole entry, looked up): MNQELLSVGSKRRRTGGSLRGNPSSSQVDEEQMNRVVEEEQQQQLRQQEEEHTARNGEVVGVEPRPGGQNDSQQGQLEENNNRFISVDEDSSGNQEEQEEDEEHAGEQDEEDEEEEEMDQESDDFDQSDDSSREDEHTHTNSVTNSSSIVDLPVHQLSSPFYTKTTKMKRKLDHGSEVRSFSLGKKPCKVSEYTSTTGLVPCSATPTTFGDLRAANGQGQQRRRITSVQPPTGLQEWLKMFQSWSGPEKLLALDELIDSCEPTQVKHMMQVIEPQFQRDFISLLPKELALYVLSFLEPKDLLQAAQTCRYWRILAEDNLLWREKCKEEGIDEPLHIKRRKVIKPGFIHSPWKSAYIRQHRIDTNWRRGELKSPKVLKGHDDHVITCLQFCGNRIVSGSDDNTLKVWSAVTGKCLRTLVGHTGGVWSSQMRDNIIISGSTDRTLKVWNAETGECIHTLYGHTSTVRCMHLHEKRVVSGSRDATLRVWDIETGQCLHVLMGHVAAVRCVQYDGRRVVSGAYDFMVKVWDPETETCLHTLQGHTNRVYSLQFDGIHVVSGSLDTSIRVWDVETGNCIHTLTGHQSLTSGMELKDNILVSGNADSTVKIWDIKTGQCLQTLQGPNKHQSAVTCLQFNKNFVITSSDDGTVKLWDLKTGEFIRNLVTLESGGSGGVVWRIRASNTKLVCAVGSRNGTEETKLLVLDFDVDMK
The depositor's hits bear a star; ! = repeats disagree. In the library only some 3.5% were active in any assay of this set; here they are far more common.

Screening Cc1ccc2c(c1)sc1nc(-c3ccccc3)cn12 returned MITF inh -20, TEAD-YAP block 96*, GPR151 activ -7 and FBW7 act 2.4*.
`Cc1ccc(C(=O)Nc2cc(C)c(C)cc2O)cc1` gave MITF inh 0, TEAD-YAP block 0, GPR151 activ -3 and FBW7 act 0.
For COC1(OC)N=C(N)C2(C#N)C(c3ccc(Cl)cc3)C12C#N (centres undefined) the results were MITF inh 17, TEAD-YAP block -4, GPR151 activ -1 and FBW7 act 0.
For NCCC(=O)NC(c1ccc(Cl)cc1)c1nc2ccc(-c3cn[nH]c3)cc2c(=O)[nH]1 (centres undefined) the results were MITF inh 7, TEAD-YAP block 3, GPR151 activ -2 and FBW7 act 0.
Screening O=C1CCCC2=C1C(c1cc(Br)ccc1O)C1C(=O)c3ccccc3C1=N2 (centres undefined) returned MITF inh 16, TEAD-YAP block 50*, GPR151 activ 3 and FBW7 act 0.
`Cc1ncn(-c2ccc(Nc3ncc4cccc(-n5cccn5)c4n3)cc2)n1` gave MITF inh 2, TEAD-YAP block 43*, GPR151 activ 3 and FBW7 act 0.
`C=CCn1c(SCCCC)nc2sc3c(c2c1=O)CCc1ccccc1-3` gave MITF inh 2, TEAD-YAP block 4, GPR151 activ 1 and FBW7 act 0.
Cc1cc(C)c2c(N)c(C(=O)Nc3ccccn3)sc2n1 was read as MITF inh -2, TEAD-YAP block 95*, GPR151 activ -5 and FBW7 act 0.
Screening CC1CCN(S(=O)(=O)c2ccc(NC(=O)/C=C/c3ccc4c(c3)OCO4)cc2)CC1 returned MITF inh 13, TEAD-YAP block 44*, GPR151 activ 0 and FBW7 act 0.
`Cc1cc(Cl)ccc1OCC(=O)Nc1nccs1` gave MITF inh 8, TEAD-YAP block 65*, GPR151 activ -6 and FBW7 act 0.
Screening COc1ccc(N2C(=O)NC(=O)/C(=C\c3cc(OC)c(O)c(OC)c3)C2=O)cc1 returned MITF inh 3, TEAD-YAP block 7, GPR151 activ 0 and FBW7 act 2.1*.
CN1CCN(c2ncn(-c3ccc(Nc4nccc(-c5cc(C#N)cc(N6CCC(O)CC6)c5)n4)cc3)n2)CC1 was read as MITF inh 3, TEAD-YAP block 42*, GPR151 activ -1 and FBW7 act 0.
Screening O=C(CN1C(=O)C(c2ccccc2)Oc2cccnc21)NCc1ccco1 (centres undefined) returned MITF inh 4, TEAD-YAP block 8, GPR151 activ 1 and FBW7 act 0.
Screening CCS(=O)(=O)c1ncc(Cl)c(C(=O)Nc2cccc(Cl)c2C)n1 returned MITF inh 12, TEAD-YAP block 57*, GPR151 activ 1 and FBW7 act 0.
`NC(=O)CSc1nc2ccccc2n1Cc1ccccc1Cl` gave MITF inh -6, TEAD-YAP block -10, GPR151 activ -1 and FBW7 act 0.
Screening CC(=O)c1c(C)[nH]c(C(=O)OCC(=O)Nc2ccc(F)c(Cl)c2)c1C returned MITF inh -8, TEAD-YAP block 35*, GPR151 activ 3 and FBW7 act 0.
Screening CCC(C)Nc1ncnc2c1cnn2-c1ccc(Cl)cc1 (centres undefined) returned MITF inh -2, TEAD-YAP block 37*, GPR151 activ -1 and FBW7 act 0.
CCOc1ccccc1C1CC(=O)Nc2cc(C)c(C)cc21 (centres undefined) was read as MITF inh -7, TEAD-YAP block 41*, GPR151 activ -1 and FBW7 act 0.
CCc1ccc2oc(-c3cc(N)ccc3O)nc2c1 was read as MITF inh 2, TEAD-YAP block 38*, GPR151 activ -4 and FBW7 act 1.
CCC(=O)Nc1ccc2c(c1)C(=O)N(C1CCCCC1)C2=O was read as MITF inh -1, TEAD-YAP block -13, GPR151 activ 0 and FBW7 act 0.
Screening N#CC(C#N)=C(N)/C(C#N)=C/c1ccc(-c2cc(C(=O)O)cc(C(=O)O)c2)o1 returned MITF inh 63*, TEAD-YAP block 2, GPR151 activ -1 and FBW7 act -1.
NNc1nc(-c2ccc(O)c(O)c2)cs1 was read as MITF inh 103*, TEAD-YAP block 6, GPR151 activ 0 and FBW7 act 0.
Screening CC1CCc2c(sc(NC(=O)C(C)C)c2C(N)=O)C1 (centres undefined) returned MITF inh -19, TEAD-YAP block -15, GPR151 activ 1 and FBW7 act 0.
For CC(=O)N1CCN(c2ccc(NC(=O)c3ccc(Br)cc3)cc2)CC1 the results were MITF inh -7, TEAD-YAP block 0, GPR151 activ 0 and FBW7 act 0.
`CC(C)n1cnc2c(NC3CCN(Cc4ccccc4)CC3)nc(Cl)nc21` gave MITF inh -2, TEAD-YAP block 47*, GPR151 activ 1 and FBW7 act 0.
Screening Nc1c(N2CCCC2)cc(O)c2c1C(=O)c1ccccc1C2=O returned MITF inh 77*, TEAD-YAP block -55, GPR151 activ -2 and FBW7 act 0.
For CC(C)(C)n1ncc2c(=O)n(Cc3ccccc3)cnc21 the results were MITF inh 6, TEAD-YAP block -9, GPR151 activ 0 and FBW7 act 0.
`Cc1ccc(S(=O)(=O)CCN2CCN(Cc3ccccc3)CC2)cc1` gave MITF inh 11, TEAD-YAP block 11, GPR151 activ 0 and FBW7 act 0.
For Cc1ccccc1-c1nc2ccccc2[nH]1 the results were MITF inh 24, TEAD-YAP block -53, GPR151 activ -2 and FBW7 act 0.
`COc1cccc(Cn2c(=S)[nH]c3cc(OC)c(OC)cc3c2=O)c1` gave MITF inh 9, TEAD-YAP block -5, GPR151 activ -1 and FBW7 act 0.
Screening CCS(=O)(=O)N1CCN(Cc2ccc(OC)cc2)CC1 returned MITF inh 38, TEAD-YAP block 6, GPR151 activ 0 and FBW7 act 0.
For COc1ccc(NC(=S)Nc2cccc([N+](=O)[O-])c2)cc1 the results were MITF inh 16, TEAD-YAP block -1, GPR151 activ -1 and FBW7 act 0.
`COc1ccc(-c2nnc(SCC(=O)/C(C#N)=C(\C)N)o2)cc1OC` gave MITF inh -6, TEAD-YAP block -21, GPR151 activ -1 and FBW7 act 0.
Screening O=C(Nc1ccc(N2CCCCC2)cc1)c1ccc(Cl)c([N+](=O)[O-])c1 returned MITF inh 6, TEAD-YAP block 43*, GPR151 activ -1 and FBW7 act 0.
Cc1cc2c(cc1S(=O)(=O)NC1CCCc3ccccc31)n(C)c(=O)c(=O)n2C (centres undefined) was read as MITF inh -4, TEAD-YAP block 10, GPR151 activ 4 and FBW7 act 0.
For Cc1ccc(CCNC(=O)c2cc(Sc3ccccc3Cl)nc3ccccc23)cc1 the results were MITF inh -5, TEAD-YAP block -1, GPR151 activ -1 and FBW7 act 0.
Screening Cc1cc(OCC(=O)Nc2ccc(C(=O)OC3CCCCC3)cc2)ccc1Cl returned MITF inh 18, TEAD-YAP block 84*, GPR151 activ 2 and FBW7 act 0.
Screening CCc1nc2sc(C(N)=O)c(N)c2c2c1CCCC2 returned MITF inh -15, TEAD-YAP block 38*, GPR151 activ -1 and FBW7 act 0.

Screening results from PubChem.
